NPR1 antag: antagonists of human natriuretic peptide receptor Npr1 | HEK293 hNpr1 GloSensor cGMP, ANP-stimulated luminescence | Potency, µM (doses to about 46.3 µM), for inactives: at the highest dose activity change, negative = inhibition, usual class: inhibitors | actives 1.6% (n = 76,000); calls by dose curve; further: nearly all actives have a fitted effect of over 60% in size
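Compound pre-incubated 30 min at room temperature on GloSensor-loaded HEK293 cells stably carrying hNpr1 and the pGS-40F cGMP biosensor. Stimulation uses hNppA at 0.1 nM final; luminescence is taken at baseline and 20 min post-agonist.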
GPT2 inh: inhibitors of human GPT2 alanine aminotransferase. Q8TD30. Recombinant GPT2, coupled pyruvate oxidase/HRP Amplex Red fluorescence. Potency, µM (doses to about 57.7 µM), without a hit: top-dose activity change, negative = inhibition, usual class: inhibitors. actives 0.25% (n = 100,000). AID 1671188; further: nearly all actives have a fitted effect of over 60% in size
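GPT2 10ng/uL, a-KG 250uM, L-Ala 2mM, HEPES pH7.5 + 0.0001% Tween; 30 min RT. Then Amplex mix (PO/HRP/ThPP), 30 min RT dark, fluorescence. AOA 50uM used as positive control.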
FLuc inh: Photinus pyralis luciferase inhibition. P08659. purified P. pyralis luciferase, luminescence, biochemical. Potency, µM (doses to about 115 µM), hits mostly inhibitors. actives 2.5% (n = 76,000). AID 1347043; further: nearly all actives have a fitted effect of over 65% in size
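Cell-free enzyme assay, 10nM P. pyralis luciferase, luciferin and ATP each at 10uM. Inhibition profiled over a 6-point titration, read as luminescence.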
HEK cytotox: cytotoxic compounds in HEK 293 cells | Potency, µM (titrated, usually from 115 µM), without a hit: at the highest dose activity change, negative = cytotoxicity, actives largely listed as inhibitors | actives 6.6% (n = 94,000) | HEK 293 viability, ATP luminescence (CellTiter-Glo), 48-72 h | AID 1345083; further: nearly all actives have a fitted effect of over 60% in size
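Cells seeded first (HEK 293, 250 cells/well), then compound added by pintool. Incubation ran 48 or 72 hr at 37 degree Celsius. CellTiter-Glo was added and luminescence imaged after 10 min at room temperature.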
NIH3T3 tox: NIH 3T3 cell cytotoxicity; Potency, µM (top dose mostly 96.7 µM), without a hit: at the top dose activity change, negative = cytotoxicity, actives largely listed as inhibitors; AID 1345082; actives 4.3% (n = 94,000); NIH 3T3 viability, CellTiter-Glo ATP luminescence, 48-72 h; further: nearly all actives have a fitted effect of over 55% in size
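Mouse fibroblast NIH 3T3 cells, 400 per well, received compound via pintool and were incubated for 48 or 72 hr prior to CellTiter-Glo ATP luminescence measurement.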
Numbers without * were called inactive; [ ] = another dose, or the depositor's remark. A selection: hits, their analogues and other compounds. The true share with any hit is near 10%. Unless noted, the call rests on the fitted dose curve; in most records, active means well fitted curve in the direction sought with a large enough effect; inconclusive means small, poorly fitted or top-dose-only effect, or another doubt; inactive means no such curve, though single readings can be large; an effect the other way counts as inactive or inconclusive. On the % scale 0 is the no-effect control and ±100 the full control effect; potency means the concentration at half of the fitted maximal effect.

How did O=C(N1CCC[C@H]1c1nc(-c2ccccc2Cl)no1)C1(c2ccccc2)CC1 do in these assays?
NPR1 antag: -19.1%; GPT2 inh: 1.0%; FLuc inh: 22.4µM*; HEK cytotox: inconclusive; NIH3T3 tox: inconclusive

Results for CCCc1nnc(C[C@@H]2C[C@@H](C(C)C)[C@H](CO)C=C2C)o1 ?
NPR1 antag: -0.1%[70.6 µM]; GPT2 inh: -12.8%[88.5 µM]; FLuc inh: inactive; HEK cytotox: inconclusive; NIH3T3 tox: inconclusive

What do the screens show for `COCC(=O)Nc1ccc([C@@H](O)[C@H]2COCC(=O)N2Cc2ccccc2)cc1`?
NPR1 antag: 2.6%[70.6 µM]; GPT2 inh: inactive; FLuc inh: inactive; HEK cytotox: inactive; NIH3T3 tox: inactive

Results for CC(C)(O)CCc1cccc(C(=O)NCc2ccccc2Cn2cccn2)c1 ?
NPR1 antag: -11.0%; GPT2 inh: -16.4%; FLuc inh: inactive; HEK cytotox: -23.2%; NIH3T3 tox: 22.4µM*

How did O=C(Nc1ccc2c(c1)OCCO2)N1CCCC1c1nncn1C1CCCC1 (stereo unspecified) do in these assays?
GPT2 inh: inactive; HEK cytotox: 1.2%; NIH3T3 tox: -8.9%

Results for CCC(NC(=O)c1ccc2nc(-c3ccc(F)cc3)cn2c1)c1ncc(C)[nH]1 (stereo unspecified) ?
NPR1 antag: -6.5%; GPT2 inh: inactive; FLuc inh: 7.94µM*; HEK cytotox: inconclusive; NIH3T3 tox: inconclusive

What do the screens show for `COc1ccc(CC(=O)NCCNC(=O)c2ccc(-c3cccc(OC)c3)cc2)cc1`?
HEK cytotox: inconclusive; NIH3T3 tox: -19.9%

How did COc1ccc(-c2cccc(C(=O)N3CCC(NC(=O)Nc4ccc(Cl)cc4)CC3)c2)nn1 do in these assays?
HEK cytotox: 44.7µM*; NIH3T3 tox: 25.1µM*

How did Cc1nc(CN2CC3(CCN(C)C3)c3cc(C(=O)NCc4ccccc4)ccc32)cs1 (stereo unspecified) do in these assays?
NPR1 antag: -7.3%[70.6 µM]; GPT2 inh: inactive; FLuc inh: inactive; HEK cytotox: 112µM*; NIH3T3 tox: inconclusive

What do the screens show for `COc1ccc(Cl)cc1-c1ccc2c(c1)C(=O)N1C[C@H](O)C[C@H]1C(=O)N2`?
NPR1 antag: 2.7%[70.6 µM]; GPT2 inh: -0.5%[88.5 µM]; FLuc inh: inactive; HEK cytotox: inconclusive; NIH3T3 tox: inconclusive

How did Cc1onc(-c2ccccc2Cl)c1-c1nc(C2CCOC2)no1 (stereo unspecified) do in these assays?
NPR1 antag: 4.7%; GPT2 inh: -1.2%; FLuc inh: inactive; HEK cytotox: -25.8%; NIH3T3 tox: -29.9%

What do the screens show for `CCC(CC)C(=O)N1CCC2(CC1)CC(N(Cc1ccc(F)cc1)C1CC1)CCO2` (stereo unspecified)?
NPR1 antag: -24.5%; GPT2 inh: inactive; FLuc inh: inactive; HEK cytotox: 39.8µM*; NIH3T3 tox: inconclusive

Results for O=C(NC1CCN(Cc2ccccc2)CC1)c1cccc2c1CCN2C(=O)c1ccccc1 ?
NPR1 antag: -27.7%; GPT2 inh: inactive; FLuc inh: inactive; HEK cytotox: 39.8µM*; NIH3T3 tox: inconclusive

How did CCCCN1C(=O)[C@@H]2C[C@@H](O)CN2C2(CN(Cc3ccc(F)cc3)C2)C1=O do in these assays?
NPR1 antag: 5.7%[70.6 µM]; GPT2 inh: -2.8%[88.5 µM]; FLuc inh: inactive; HEK cytotox: 2.7%[172 µM]; NIH3T3 tox: -7.5%[174 µM]

What do the screens show for `COc1cc(OC)cc(C(=O)N2CCCN(c3cc(-c4ccc(F)cc4)[nH]n3)CC2)c1`?
NPR1 antag: -5.6%; GPT2 inh: -9.7%; FLuc inh: inactive; HEK cytotox: inconclusive; NIH3T3 tox: -27.3%

Results for CNC(=O)[C@H]1C[C@]2(CCCCN(CCO)C2=O)N(C(=O)NCc2ccccc2)[C@H]1c1ccccc1 ?
HEK cytotox: -11.1%; NIH3T3 tox: inconclusive

How did O=C(Nc1ccc2c(N3CCCCC3)ncnc2c1)c1ccc(F)cc1 do in these assays?
NPR1 antag: -18.9%; GPT2 inh: inactive; FLuc inh: inconclusive; HEK cytotox: inconclusive; NIH3T3 tox: 28.2µM*

How did O=C(NCC1CCCCC1)c1cn2cc(-c3ccc(F)cc3)sc2n1 do in these assays?
GPT2 inh: inactive; HEK cytotox: -20.8%; NIH3T3 tox: -41.5%

What do the screens show for `Cc1nc(C2CCCCN2C(=O)Nc2ccccc2F)n[nH]1` (stereo unspecified)?
GPT2 inh: inactive; HEK cytotox: -11.1%; NIH3T3 tox: -17.9%

How did CN(C)C[C@@H]1CN(C2CCOCC2)C[C@H]1NC(=O)c1ccc(F)c(Cl)c1 do in these assays?
NPR1 antag: -9.6%; GPT2 inh: -2.2%; FLuc inh: inactive; HEK cytotox: 79.4µM*; NIH3T3 tox: inconclusive
